Here are results for 13 compounds from PubChem BioAssay (EPA / NIEHS).

In test [1] the target is rat Adrenergic Receptor, Beta (Adrb), Non-selective Binding, Adrb1 (gene 24925) (UniProt P18090). As to the kind of experiment: NVS_GPCR_rAdrb_NonSelective: NovaScreen (NVS) G Protein-Coupled Receptor Assay for rat Adrenergic Receptor, Beta (Adrb), Non-selective Binding (AID 2283298). The essentials: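 Non-selective beta-adrenergic radioligand binding in rat cortical membranes, 1 h incubation, filter-based scintillation read-out. Primary screen 25 uM in duplicate; hits retested in concentration-response up to 50 uM, DMSO baseline.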
Sequence of rat Adrenergic Receptor, Beta (Adrb), Non-selective Binding, Adrb1 (gene 24925) (P18090 whole entry, looked up): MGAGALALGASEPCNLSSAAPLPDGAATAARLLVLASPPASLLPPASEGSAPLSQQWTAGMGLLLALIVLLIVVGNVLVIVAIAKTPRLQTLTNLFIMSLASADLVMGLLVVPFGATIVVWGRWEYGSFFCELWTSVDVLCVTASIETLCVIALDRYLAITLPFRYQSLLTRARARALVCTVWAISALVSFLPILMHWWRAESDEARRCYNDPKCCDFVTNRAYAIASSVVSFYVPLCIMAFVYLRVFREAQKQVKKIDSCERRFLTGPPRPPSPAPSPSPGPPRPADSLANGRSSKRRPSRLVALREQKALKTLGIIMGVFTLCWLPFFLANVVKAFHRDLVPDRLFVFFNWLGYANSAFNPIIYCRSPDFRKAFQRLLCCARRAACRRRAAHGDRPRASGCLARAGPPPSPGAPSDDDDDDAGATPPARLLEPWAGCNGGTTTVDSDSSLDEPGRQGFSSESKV

Test [2] has as its system 5-hydroxytryptamine receptor 2C (pig). As to the kind of experiment: NVS_GPCR_p5HT2C: NovaScreen (NVS) G Protein-Coupled Receptor Assay for pig Serotonin, 5-Hydroxytryptamine Receptor 2C (5HT2C) (AID 2283288). The method, boiled down:
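Pig choroid plexus membranes; radioligand competitive binding, filter-based scintillation counting, read 1 h after dosing. Primary screen in duplicate at 25 uM; actives then run as concentration series; loss of signal versus DMSO baseline.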

Test [3] addresses rat Adrenergic, Alpha 1, Non-selective Receptor (Adra1), Adra1a (gene 29412) (UniProt P43140). As to the kind of experiment: NVS_GPCR_rAdra1_NonSelective: NovaScreen (NVS) G Protein-Coupled Receptor Assay for rat Adrenergic, Alpha 1, Non-selective Receptor (Adra1) (AID 2283289). The method, boiled down:
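Rat forebrain membranes; radioligand displacement read by filter-based scintillation counting 1 h after dosing. Primary screen in duplicate at 25 uM; hits (e.g. ≥30% inhibition) rerun as concentration–response to 50 uM max. Fitted versus DMSO.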

Test [4] has as its target human Opioid Receptor Mu (Opiate Mu), OPRM1 (gene 4988) (UniProt P35372). As to the kind of experiment: NVS_GPCR_hOpiate_mu: NovaScreen (NVS) G Protein-Coupled Receptor Assay for human Opioid Receptor Mu (Opiate Mu) (AID 2283290).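 Also: hits lower bound tracer signal versus DMSO meaning displacement of the ligand.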 The method, boiled down:
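Here, radioligand binding to CHO-extracted receptor was measured after 2.5 h using filter-based scintillation detection. Initial single-concentration screening used 25 uM in duplicate with plate controls; confirmed actives went to concentration-response testing.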

For test [5], the target named is rat Serotonin, 5-Hydroxytryptamine Receptor (5HT), Non-Selective Binding, Htr1a (gene 24473) (UniProt P19327). As to the kind of experiment: NVS_GPCR_r5HT_NonSelective: NovaScreen (NVS) G Protein-Coupled Receptor Assay for rat Serotonin, 5-Hydroxytryptamine Receptor (5HT), Non-Selective Binding (AID 2283295). The method, boiled down: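 Radioligand displacement on rat cortical membranes, 1 h incubation, filter-based scintillation counting. Primary duplicates at 25 uM, actives retested in concentration series; loss of signal fitted against DMSO as baseline.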
Sequence of rat Serotonin, 5-Hydroxytryptamine Receptor (5HT), Non-Selective Binding, Htr1a (gene 24473) (P19327 whole entry, looked up): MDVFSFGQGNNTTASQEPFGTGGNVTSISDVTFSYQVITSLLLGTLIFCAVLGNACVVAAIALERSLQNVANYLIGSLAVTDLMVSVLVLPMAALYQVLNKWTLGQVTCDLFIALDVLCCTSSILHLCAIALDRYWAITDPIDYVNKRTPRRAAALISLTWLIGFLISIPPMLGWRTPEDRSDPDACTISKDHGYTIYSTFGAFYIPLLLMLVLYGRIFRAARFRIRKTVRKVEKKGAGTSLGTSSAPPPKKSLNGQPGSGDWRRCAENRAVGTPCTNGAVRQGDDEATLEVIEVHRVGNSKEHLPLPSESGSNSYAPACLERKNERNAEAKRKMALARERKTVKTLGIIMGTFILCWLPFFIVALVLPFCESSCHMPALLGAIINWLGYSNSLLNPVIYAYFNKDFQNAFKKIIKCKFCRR

Test [6] addresses rat Adrenergic, Alpha 1A Receptor (Adra1A), Adra1a (gene 29412) (UniProt P43140). Put plainly: NVS_GPCR_rAdra1A: NovaScreen (NVS) G Protein-Coupled Receptor Assay for rat Adrenergic, Alpha 1A Receptor (Adra1A) (AID 2283296). The essentials:
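Rat cortical membranes pretreated with chlorethyl clonidine; competitive radioligand displacement, 1 h. Filter-based scintillation counting. Primary screen in duplicate at 25 uM, actives followed in concentration series.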

Another test concerns the target Adra2b (gene 24174) (UniProt P19328). Put plainly: NVS_GPCR_rmAdra2B: NovaScreen (NVS) G Protein-Coupled Receptor Assay for hybird cells Adrenergic, Alpha 2B Receptor (Adra2B) (AID 2283306). The essentials:
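Radioligand filter-binding assay on membrane proteins from neuroglioma/blastoma hybrid cells (rodent), 1 h after dosing; scintillation counting, loss of signal vs DMSO. Primary screen in duplicate at 25 uM, actives then run in concentration series.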

In test [7] the target is mouse Cholecystokinin, CCK1 Receptor (CCKA), Cckar (gene 12425) (UniProt O08786). As to the kind of experiment: NVS_GPCR_mCCKAPeripheral: NovaScreen (NVS) G Protein-Coupled Receptor Assay for mouse Cholecystokinin, CCK1 Receptor (CCKA) (AID 2283285). The method, boiled down:
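Radioligand competitive displacement on mouse pancreatic membranes, 2 h incubation; filter-based scintillation counting, loss of signal versus DMSO. Single-concentration screen at 25 uM in duplicate, actives retested in concentration-response up to 50 uM.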

Test [8] addresses rat Gamma-Aminobutyric Acid Type B Receptor (GABBR), Gabbr1 (gene 81657) (UniProt Q9Z0U4). As to the kind of experiment: NVS_GPCR_rGABBR: NovaScreen (NVS) G Protein-Coupled Receptor Assay for rat Gamma-Aminobutyric Acid Type B Receptor (GABBR) (AID 2283301). The essentials:
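Radioligand displacement on rat cortical membranes, 1 h, filter-based scintillation counting. Primary screen at 25 uM in duplicate; compounds passing threshold re-tested in concentration-response up to 50 uM; loss of binding fitted against DMSO.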

The subject of test [9] is rat Adrenergic, Alpha 1B Receptor (Adra1B), gene 24173. As to the kind of experiment: NVS_GPCR_rAdra1B: NovaScreen (NVS) G Protein-Coupled Receptor Assay for rat Adrenergic, Alpha 1B Receptor (Adra1B) (AID 2283297). The method, boiled down: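 Rat liver membranes, radioligand displacement with filter-based scintillation detection, 1 h incubation. Primary screen in duplicate at 25 uM; actives retested in concentration series; activity relative to DMSO.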

Test [10] has as its target guinea pig Serotonin, 5-Hydroxytryptamine Receptor 4 (5HT4), HTR4 (gene 100135548) (UniProt O70528). As to the kind of experiment: NVS_GPCR_g5HT4: NovaScreen (NVS) G Protein-Coupled Receptor Assay for guinea pig Serotonin, 5-Hydroxytryptamine Receptor 4 (5HT4) (AID 2283294). The essentials:
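Guinea pig striatal membranes; radioligand competitive displacement, filtration and scintillation counting after 1 h. Primary screen in duplicate at 25 uM; actives then tested in concentration series; loss of binding signal fitted relative to DMSO.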

Test [11] has as its target rat Adrenergic Receptor, Alpha 2 (Adra2), Non-selective Binding, Adra2a (gene 25083) (UniProt P22909). As to the kind of experiment: NVS_GPCR_rAdra2_NonSelective: NovaScreen (NVS) G Protein-Coupled Receptor Assay for rat Adrenergic Receptor, Alpha 2 (Adra2), Non-selective Binding (AID 2283299). The method, boiled down:
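Rat cortical membranes, radioligand competitive displacement read by filter-based scintillation counting 1.25 hours after dosing. Primary screen in duplicate at 25 uM; actives followed up in concentration series.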

In test [12] the target is rat Serotonin, 5-Hydroxytryptamine Receptor 1 (5HT1), Non-Selective Binding, Htr1a (gene 24473) (UniProt P19327). As to the kind of experiment: NVS_GPCR_r5HT1_NonSelective: NovaScreen (NVS) G Protein-Coupled Receptor Assay for rat Serotonin, 5-Hydroxytryptamine Receptor 1 (5HT1), Non-Selective Binding (AID 2283286). The essentials:
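Rat cortical membranes, radioligand displacement, 1 h incubation, read by filter scintillation. Primary screen in duplicate at 25 uM. Hits (e.g. ≥30% inhibition) went to concentration-response up to 50 uM, fitted as loss of binding versus DMSO.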

Inconclusive results are not listed. Activity calls are given as the source filed them. The calls were made as follows: active = hit-call score of the fitted dose curve at least 0.9, where 1 is the maximum; inconclusive = response in the unintended direction; inactive = score below 0.9.

Sequence of human Opioid Receptor Mu (Opiate Mu), OPRM1 (gene 4988) (P35372 whole entry, looked up): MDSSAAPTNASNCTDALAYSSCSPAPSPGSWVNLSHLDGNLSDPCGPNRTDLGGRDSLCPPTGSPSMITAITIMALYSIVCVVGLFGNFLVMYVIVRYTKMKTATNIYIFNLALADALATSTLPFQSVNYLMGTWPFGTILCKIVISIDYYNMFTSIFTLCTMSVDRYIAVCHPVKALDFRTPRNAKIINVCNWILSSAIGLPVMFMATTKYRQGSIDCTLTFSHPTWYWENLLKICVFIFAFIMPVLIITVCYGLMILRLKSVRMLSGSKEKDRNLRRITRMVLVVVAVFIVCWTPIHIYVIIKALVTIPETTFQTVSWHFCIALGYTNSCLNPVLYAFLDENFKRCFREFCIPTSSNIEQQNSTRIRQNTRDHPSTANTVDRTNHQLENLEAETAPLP
Sequence of guinea pig Serotonin, 5-Hydroxytryptamine Receptor 4 (5HT4), HTR4 (gene 100135548) (O70528 whole entry, looked up): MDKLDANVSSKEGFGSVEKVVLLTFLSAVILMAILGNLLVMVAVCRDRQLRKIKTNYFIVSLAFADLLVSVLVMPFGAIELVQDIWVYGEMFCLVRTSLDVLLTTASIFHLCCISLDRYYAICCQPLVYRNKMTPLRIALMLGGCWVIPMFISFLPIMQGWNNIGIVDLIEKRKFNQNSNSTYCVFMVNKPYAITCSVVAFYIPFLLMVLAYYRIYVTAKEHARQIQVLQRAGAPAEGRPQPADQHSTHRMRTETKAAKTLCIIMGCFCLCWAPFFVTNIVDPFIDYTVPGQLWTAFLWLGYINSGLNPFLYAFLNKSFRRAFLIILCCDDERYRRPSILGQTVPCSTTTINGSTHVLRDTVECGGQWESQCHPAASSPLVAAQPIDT
Sequence of rat Gamma-Aminobutyric Acid Type B Receptor (GABBR), Gabbr1 (gene 81657) (Q9Z0U4 whole entry, looked up): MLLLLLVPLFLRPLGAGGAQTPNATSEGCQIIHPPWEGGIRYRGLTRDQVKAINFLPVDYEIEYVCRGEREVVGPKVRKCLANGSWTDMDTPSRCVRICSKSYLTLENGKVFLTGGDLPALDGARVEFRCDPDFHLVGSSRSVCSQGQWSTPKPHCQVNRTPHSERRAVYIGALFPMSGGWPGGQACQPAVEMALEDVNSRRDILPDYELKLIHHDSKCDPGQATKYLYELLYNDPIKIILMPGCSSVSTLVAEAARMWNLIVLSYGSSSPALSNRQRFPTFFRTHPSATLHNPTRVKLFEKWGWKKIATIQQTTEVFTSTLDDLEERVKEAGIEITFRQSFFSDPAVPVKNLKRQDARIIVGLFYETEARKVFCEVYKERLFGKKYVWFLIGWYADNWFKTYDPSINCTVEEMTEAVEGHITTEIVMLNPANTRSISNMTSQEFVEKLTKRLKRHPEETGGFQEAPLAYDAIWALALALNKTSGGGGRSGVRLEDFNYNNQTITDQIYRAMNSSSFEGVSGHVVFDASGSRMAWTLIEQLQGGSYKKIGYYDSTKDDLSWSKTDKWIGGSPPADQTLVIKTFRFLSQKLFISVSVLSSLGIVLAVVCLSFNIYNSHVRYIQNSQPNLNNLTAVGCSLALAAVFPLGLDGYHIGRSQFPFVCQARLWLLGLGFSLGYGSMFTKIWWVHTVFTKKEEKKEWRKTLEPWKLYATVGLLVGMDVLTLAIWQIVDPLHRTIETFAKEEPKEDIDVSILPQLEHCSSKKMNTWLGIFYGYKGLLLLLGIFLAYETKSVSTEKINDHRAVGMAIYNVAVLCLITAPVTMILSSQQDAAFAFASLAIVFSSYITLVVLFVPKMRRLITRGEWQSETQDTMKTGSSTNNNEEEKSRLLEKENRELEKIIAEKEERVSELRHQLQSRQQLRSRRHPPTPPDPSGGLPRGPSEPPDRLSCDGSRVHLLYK
Sequence of Adra2b (gene 24174) (P19328 whole entry, looked up): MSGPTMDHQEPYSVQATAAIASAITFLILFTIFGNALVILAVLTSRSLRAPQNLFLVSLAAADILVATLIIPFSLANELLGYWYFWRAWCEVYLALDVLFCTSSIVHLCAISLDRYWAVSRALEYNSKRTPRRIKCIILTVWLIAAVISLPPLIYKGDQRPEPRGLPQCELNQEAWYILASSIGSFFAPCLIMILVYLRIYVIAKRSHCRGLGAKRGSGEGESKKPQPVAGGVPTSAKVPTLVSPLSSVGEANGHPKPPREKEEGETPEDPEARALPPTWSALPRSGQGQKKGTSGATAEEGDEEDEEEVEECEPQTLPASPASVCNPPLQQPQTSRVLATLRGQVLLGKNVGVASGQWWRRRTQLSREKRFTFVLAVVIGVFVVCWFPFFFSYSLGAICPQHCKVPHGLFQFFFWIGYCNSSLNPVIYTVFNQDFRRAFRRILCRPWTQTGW
Sequence of rat Adrenergic, Alpha 1A Receptor (Adra1A), Adra1a (gene 29412) (P43140 whole entry, looked up): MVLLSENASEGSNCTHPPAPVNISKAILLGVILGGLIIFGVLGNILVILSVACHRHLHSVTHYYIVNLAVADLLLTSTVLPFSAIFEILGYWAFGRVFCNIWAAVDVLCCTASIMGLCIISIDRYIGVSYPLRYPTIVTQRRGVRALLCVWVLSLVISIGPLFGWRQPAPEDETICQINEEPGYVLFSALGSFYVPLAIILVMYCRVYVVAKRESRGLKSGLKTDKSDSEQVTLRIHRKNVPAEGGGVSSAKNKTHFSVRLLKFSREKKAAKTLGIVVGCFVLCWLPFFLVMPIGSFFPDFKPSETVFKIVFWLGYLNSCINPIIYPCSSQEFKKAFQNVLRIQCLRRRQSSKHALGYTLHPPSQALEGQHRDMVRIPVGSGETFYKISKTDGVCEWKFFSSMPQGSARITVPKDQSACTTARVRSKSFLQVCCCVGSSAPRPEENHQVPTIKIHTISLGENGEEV
Sequence of rat Adrenergic, Alpha 1, Non-selective Receptor (Adra1), Adra1a (gene 29412) (P43140 whole entry, looked up): as above
Sequence of rat Adrenergic Receptor, Alpha 2 (Adra2), Non-selective Binding, Adra2a (gene 25083) (P22909 whole entry, looked up): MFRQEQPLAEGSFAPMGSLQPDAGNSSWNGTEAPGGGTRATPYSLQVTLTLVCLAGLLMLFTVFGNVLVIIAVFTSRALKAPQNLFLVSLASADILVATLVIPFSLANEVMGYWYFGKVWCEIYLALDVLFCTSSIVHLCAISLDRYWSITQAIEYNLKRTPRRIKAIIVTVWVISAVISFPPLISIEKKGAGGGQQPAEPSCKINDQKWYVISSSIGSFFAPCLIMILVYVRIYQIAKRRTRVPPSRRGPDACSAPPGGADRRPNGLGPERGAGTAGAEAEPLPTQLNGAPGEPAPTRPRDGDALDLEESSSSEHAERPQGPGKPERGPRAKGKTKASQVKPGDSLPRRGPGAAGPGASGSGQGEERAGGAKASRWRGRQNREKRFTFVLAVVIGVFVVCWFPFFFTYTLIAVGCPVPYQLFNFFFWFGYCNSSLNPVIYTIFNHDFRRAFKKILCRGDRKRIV
Sequence of mouse Cholecystokinin, CCK1 Receptor (CCKA), Cckar (gene 12425) (O08786 whole entry, looked up): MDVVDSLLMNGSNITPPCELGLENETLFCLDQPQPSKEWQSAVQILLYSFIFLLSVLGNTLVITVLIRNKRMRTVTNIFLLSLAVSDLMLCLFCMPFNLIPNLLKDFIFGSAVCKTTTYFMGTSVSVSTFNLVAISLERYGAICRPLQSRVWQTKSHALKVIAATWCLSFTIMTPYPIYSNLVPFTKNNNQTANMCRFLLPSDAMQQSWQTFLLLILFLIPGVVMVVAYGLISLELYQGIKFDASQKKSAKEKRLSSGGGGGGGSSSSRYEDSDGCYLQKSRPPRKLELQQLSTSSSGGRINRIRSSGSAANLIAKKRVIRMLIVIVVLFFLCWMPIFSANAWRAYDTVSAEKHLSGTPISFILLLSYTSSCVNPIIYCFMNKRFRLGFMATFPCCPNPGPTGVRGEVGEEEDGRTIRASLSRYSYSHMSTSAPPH
Sequence of rat Serotonin, 5-Hydroxytryptamine Receptor 1 (5HT1), Non-Selective Binding, Htr1a (gene 24473) (P19327 whole entry, looked up): as the sequence (P19327 whole entry, looked up) above

With `O=c1c(-c2ccc(O)cc2)coc2cc(O)ccc12`, the compound was called inactive in [1].
As a reminder, the AC50 is the concentration giving half of the maximal activity seen. For the compound `CC(=O)NC1(c2cccc(F)c2)CCN(CC[C@@]2(c3ccc(Cl)c(Cl)c3)CN(c3ccccc3)C(=O)CO2)CC1`, the AC50 in test [2] is 3.53 µM (active); in test [3], 11.8 µM (active); in [4], 10.3 µM (active); in [5] it was 2.9 µM (active); in test [6], 34.8 µM (active); with Adra2b (gene 24174), 11 µM (active).
On to `ClC1=C(Cl)C(Cl)(Cl)C(Cl)=C1Cl`, for which the call in test [7] was inactive.
For the compound `CCCOC(=O)c1ccc(O)cc1`, the outcome in test [2] was inactive.
Consider `NC(=O)N1C(=O)C(C(=O)c2cc(Cl)cs2)c2cc(F)c(Cl)cc21` (stereo not drawn), for which the compound was classed as inactive in test [7], in test [2], in [4] and in test [8].
For `CC[C@H](C)[C@@H](C(=O)O)n1sc2ccccc2c1=O`, the compound was classed as inactive in test [9].
For the compound `Cc1cc(CCN2CCN(c3nsc4ccccc34)CC2)cc2c1NC(=O)CC2(C)C`, the AC50 in test [2] is 0.00247 µM (active); in test [10], 15.2 µM (active). Further, the outcome in [8] was inactive.
As for `CCCCCCCCCCCCCC[N+](C)(C)C`, in test [4], the AC50 is 8.19 µM (active).
The same measure, in the same setting: the figure for `CC[C@H](c1ccc(O)cc1)[C@@H](CC)c1ccc(O)cc1` is 1.1 µM (active).
On to `O=[N+]([O-])c1ccc(O)cc1`, for which the call in test [2] and in test [5] was inactive.
`CCN(CC)CCNc1ccc(CNC=O)c2sc3ccc(OC)cc3c(=O)c12`: the AC50 in test [2] is 13.5 µM (active); in [3], 20.1 µM (active); in test [4], 9.79 µM (active); in test [10] it was 7.23 µM (active); in test [5], 40.2 µM (active); in test [6], 18.9 µM (active). Further, the figures for the AC50 (in test [9]; in test [11]; with Adra2b (gene 24174)) were 19.4 µM (active), 13.6 µM (active) and 9 µM (active), respectively.
For `CC1=C(/C=C/C(C)=C/C=C/C(C)=C/C(=O)O)C(C)(C)CCC1`, the AC50 in [12] was 4.36 µM (active).
Consider `Nc1cccc2c(N)cccc12`, for which the compound was called inactive in test [10]. Besides, the AC50 in test [11] was 16.8 µM (active).
